# Experimental data taken from PubChem BioAssay (NCATS).
# Records with an inconclusive call do not appear. A call without a number means that no potency is given here. Unmarked numbers belong to inactive results. The source made the active and inactive calls. Calls follow the shape of the dose curve; as a rule, active = well fitted curve in the direction sought with a large enough effect; inconclusive = small, poorly fitted or top-dose-only effect, or another doubt; inactive = no such curve, though single readings can be large; an effect the other way counts as inactive or inconclusive.
# Columns and labels:
# [1] = qHTS for Inhibitors of the Aldehyde Dehydrogenase Family (ALDH1A2, ALDH1A3, ALDH2, ALDH3A1) (AID 2061307); also: nearly all actives have a fitted effect of over 50% in size; as to potency: test system not described further here; potency is read from the fitted curve at half-maximal effect
# [2] = target: Aldehyde dehydrogenase, mitochondrial (Homo sapiens) (UniProt P05091); test: qHTS for Inhibitors of the Aldehyde Dehydrogenase Family (ALDH2) Primary screen (AID 2061308); also: nearly all actives have a fitted effect of over 55% in size; also: potency is read from the fitted curve at half-maximal effect
# [3] = target: Retinal dehydrogenase 2 (Homo sapiens) (UniProt O94788); test: qHTS for Inhibitors of the Aldehyde Dehydrogenase Family (ALDH1A2) Confirmation screens (AID 2061314); also: nearly all actives have a fitted effect of over 65% in size; also: potency is read from the fitted curve at half-maximal effect
# [4] = target: Retinaldehyde dehydrogenase 3 (Homo sapiens) (UniProt P47895); test: qHTS for Inhibitors of the Aldehyde Dehydrogenase Family (ALDH1A3) Primary screen (AID 2061315)
# [5] = target: Retinaldehyde dehydrogenase 3 (Homo sapiens) (UniProt P47895); test: qHTS for Inhibitors of the Aldehyde Dehydrogenase Family (ALDH1A3) Confirmatory screens (AID 2061311); also: nearly all actives have a fitted effect of over 60% in size; also: potency is read from the fitted curve at half-maximal effect
# [6] = target: Aldehyde dehydrogenase 1A1 (Homo sapiens) (UniProt P00352); test: qHTS for Inhibitors of the Aldehyde Dehydrogenase Family (ALDH1A1) Confirmatory screens (AID 2061316); also: nearly all actives have a fitted effect of over 65% in size; also: potency is read from the fitted curve at half-maximal effect
# [7] = BET inhibitor-based combinations targeting novel dependencies in MECOM-rearranged (r) AML: SET-2 cell line (AID 2202231); settings: SET-2 AML cells viability, CellTiter-Glo luminescence, 48 h; viability: hits give low values, concentration not given here; also: potency is read from the fitted curve at half-maximal effect; nearly all actives have a fitted effect of over 35% in size
# Method in brief: (§1)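 Readout: CellTiter-Glo luminescence. Exposure: 48 h, 11 concentrations, 500 cells/well. Metric: AUC and within-line Z-AUC after DMSO/empty-well normalization.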
# [8] = BET inhibitor-based combinations targeting novel dependencies in MECOM-rearranged (r) AML: MV-4-11 cell line (AID 2202233); also: potency is read from the fitted curve at half-maximal effect; nearly all actives have a fitted effect of over 45% in size
# Method in brief: (§2)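 Seeding density was 500 cells/well, and drug exposure lasted 48 hr under standard culture conditions. Read-out used CellTiter-Glo reagent with a 15 min room-temperature incubation before luminescence measurement; AUC and Z-AUC summarize the normalized responses.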
# [9] = BET inhibitor-based combinations targeting novel dependencies in MECOM-rearranged (r) AML: HNT-34 cell line (AID 2202234); also: potency is read from the fitted curve at half-maximal effect; nearly all actives have a fitted effect of over 35% in size
# Method in brief: as §2
# [10] = BET inhibitor-based combinations targeting novel dependencies in MECOM-rearranged (r) AML: UCSD-AML1 cell line (AID 2202235); also: potency is read from the fitted curve at half-maximal effect; nearly all actives have a fitted effect of over 40% in size
# Method in brief: as §2
# [11] = BET inhibitor-based combinations targeting novel dependencies in MECOM-rearranged (r) AML: AML-191 cell line (AID 2202236; also: potency is read from the fitted curve at half-maximal effect; nearly all actives have a fitted effect of over 35% in size)
# Method in brief: as §1
# [12] = BET inhibitor-based combinations targeting novel dependencies in MECOM-rearranged (r) AML: AML-194 cell line (AID 2202237; also: potency is read from the fitted curve at half-maximal effect; nearly all actives have a fitted effect of over 40% in size)
# Method in brief: as §1
smiles,measurement,setting,value
N#Cc1c(-c2cccc(Cl)c2)no[n+]1[O-],Potency,[1],12.7 µM (active)
same,Potency,[2],8.91 µM (active)
same,Potency,[3],5.04 µM (active)
same,Potency,[4],inactive
Cc1ccc(OCCn2c3c(c4ccccc42)CN(C(=O)C2CCCCC2)CC3)cc1,Potency,[1],1.59 µM (active)
same,Potency,[2],inactive
same,Potency,[5],11.3 µM (active)
same,Potency,[4],inactive
same,Potency,[6],2.01 µM (active)
COc1ccc(C2Nc3ccccc3C(=O)N2Cc2ccncc2)cc1COc1ccc(NC(C)=O)cc1 (centres undefined),Potency,[1],3.57 µM (active)
same,Potency,[2],inactive
same,Potency,[3],5.04 µM (active)
same,Potency,[4],inactive
Nc1ccc(Nc2cc(O)c3ncccc3c2)cc1,Potency,[1],inactive
same,Potency,[2],inactive
same,Potency,[5],0.712 µM (active)
same,Potency,[6],14.2 µM (active)
Nc1nccc(-c2c(-c3ccc(F)cc3)ncn2C2CCCCC2)n1,Potency,[1],inactive
same,Potency,[2],inactive
same,Potency,[5],inactive
same,Potency,[4],inactive
same,Potency,[7],20.9 µM (active)
same,Potency,[8],16.6 µM (active)
same,Potency,[9],20.9 µM (active)
C/C(=C\c1cccc(C(F)(F)F)c1)C1Nc2cccc3cccc(c23)N1,Potency,[1],inactive
same,Potency,[2],inactive
same,Potency,[5],11.3 µM (active)
same,Potency,[4],inactive
Cc1ccc(-c2cnn(CC(=O)NCCc3ccccc3)c(=O)c2)cc1,Potency,[1],12.7 µM (active)
same,Potency,[2],inactive
same,Potency,[5],14.1 µM (active)
same,Potency,[4],inactive
CN(C)c1ccc(C(=O)NCC(=O)OC(C(=O)Nc2cc(C(F)(F)F)ccc2Cl)c2ccccc2)cc1 (centres undefined),Potency,[1],inactive
same,Potency,[2],inactive
same,Potency,[5],11.3 µM (active)
same,Potency,[4],inactive
CN1C(=O)Cc2cc([S+](=O)([O-])N3CCN([S+](=O)([O-])c4c(F)cccc4F)CC3)ccc21,Potency,[1],inactive
same,Potency,[2],inactive
same,Potency,[5],inactive
same,Potency,[4],inactive
CCCCN1C(=O)c2ccccc2NC1c1ccc(OC)c(COc2ccc(NC(C)=O)cc2)c1 (centres undefined),Potency,[1],7.12 µM (active)
same,Potency,[2],inactive
same,Potency,[5],12.6 µM (active)
same,Potency,[4],inactive
NC(=O)C1CCN(c2nc(-c3cc4ccccc4o3)cs2)CC1,Potency,[1],2.83 µM (active)
same,Potency,[2],inactive
same,Potency,[5],inactive
same,Potency,[4],inactive
same,Potency,[6],6.34 µM (active)
CN(C)CCCNc1ccc(NC(=O)c2cccs2)cn1,Potency,[1],inactive
same,Potency,[2],inactive
same,Potency,[3],5.65 µM (active)
same,Potency,[4],inactive
COc1ccc(C2=Nn3c(nnc3-c3ccccc3OC)SC2)cc1,Potency,[1],2.01 µM (active)
same,Potency,[2],inactive
same,Potency,[3],inactive
same,Potency,[4],inactive
Cc1csc(CN(C)c2ncnc3ccc(-c4ccc5c(c4)OCO5)cc23)n1,Potency,[1],0.201 µM (active)
same,Potency,[2],inactive
same,Potency,[5],25.1 µM (active)
same,Potency,[4],inactive
same,Potency,[6],12.7 µM (active)
NC(=O)C1CCN(c2nccc(-c3ccc4c(c3)OCCCO4)n2)CC1,Potency,[1],inactive
same,Potency,[2],inactive
same,Potency,[5],12.7 µM (active)
same,Potency,[4],inactive
same,Potency,[6],11.3 µM (active)
CNc1oc(-c2c[nH]c3ccccc23)nc1C#N,Potency,[1],11.3 µM (active)
same,Potency,[2],inactive
same,Potency,[3],inactive
same,Potency,[4],inactive
CNC(=O)C1CCN(c2nc(-c3ccc(Br)cc3)cs2)CC1,Potency,[1],12.6 µM (active)
same,Potency,[2],inactive
same,Potency,[5],inactive
same,Potency,[4],inactive
O=c1[nH]c(CN2CCOCC2)nc2sc3c(c12)CCCC3,Potency,[1],inactive
same,Potency,[2],inactive
same,Potency,[5],inactive
same,Potency,[4],inactive
same,Potency,[6],inactive
COc1ccc(C2Oc3ccccc3C(=O)N2Cc2ccccc2)cc1COc1ccc(NC(C)=O)cc1 (centres undefined),Potency,[1],0.283 µM (active)
same,Potency,[2],inactive
same,Potency,[3],7.12 µM (active)
same,Potency,[4],inactive
c1nc(NCC2CC2)c2cc(-c3ccc4c(c3)OCO4)ccc2n1,Potency,[1],inactive
same,Potency,[2],inactive
same,Potency,[5],inactive
same,Potency,[4],inactive
c1csc(CNc2ccc(N3CCOCC3)cc2)c1,Potency,[1],inactive
same,Potency,[2],inactive
same,Potency,[3],22.5 µM (active)
Cc1ccc2nc3sc(C(=O)N4CCCCC4)cc3cc2c1,Potency,[1],11.3 µM (active)
same,Potency,[2],inactive
same,Potency,[5],12.7 µM (active)
same,Potency,[4],inactive
N#Cc1cnc(NS(=O)(=O)c2ccc(NC(=O)Cc3ccc(Cl)c(Cl)c3)cc2)s1,Potency,[1],25.2 µM (active)
same,Potency,[2],inactive
same,Potency,[5],inactive
same,Potency,[4],inactive
same,Potency,[6],inactive
Cc1ccc(CN(C)c2ccc(N3CCN(C)CC3)cc2)cc1,Potency,[1],inactive
same,Potency,[2],10 µM (active)
same,Potency,[5],20.1 µM (active)
same,Potency,[6],2.01 µM (active)
Cc1cc(-c2nnc3n2CCCCC3)c(C)n1-c1cccc2ccccc12,Potency,[1],inactive
same,Potency,[2],inactive
same,"activity change, negative = inhibition",[5],-18.8% [at 0.022 µM]
same,Potency,[6],12.7 µM (active)
Cc1ccc(NC(=O)CN2C(=O)N/C(=C\c3cccn3-c3ccc(C(=O)O)cc3)C2=O)cc1,Potency,[1],inactive
same,Potency,[2],inactive
same,Potency,[5],inactive
same,Potency,[4],inactive
CC(=O)Nc1sc2c(c1-c1nc3ccccc3s1)CN(C(C)C)C2,Potency,[1],inactive
same,Potency,[2],inactive
same,Potency,[5],inactive
same,Potency,[4],inactive
O=C(OCC#CCSc1nnc(-c2cccc3ccccc23)o1)c1ccncc1,Potency,[1],inactive
same,Potency,[2],inactive
same,Potency,[5],2.01 µM (active)
same,Potency,[4],inactive
same,Potency,[6],inactive
O=C([C@@H]1CCCN(c2ccc3[nH]c(C4(n5cc(Cl)cn5)CC4)nc3n2)C1)N1CCCC1,Potency,[1],inactive
same,Potency,[2],inactive
same,Potency,[5],inactive
same,Potency,[4],inactive
same,Potency,[6],inactive
Cc1ccc(S(=O)(=O)Nc2cc(C(F)(F)F)ccc2C(=O)Nc2nc(-c3ccccc3)cs2)cc1,Potency,[1],0.355 µM (active)
same,Potency,[2],inactive
same,Potency,[5],inactive
same,Potency,[4],inactive
same,Potency,[7],14.8 µM (active)
same,Potency,[8],8.33 µM (active)
same,Potency,[10],8.33 µM (active)
same,Potency,[11],5.9 µM (active)
same,Potency,[12],9.34 µM (active)
Cc1ccc(N[S+](=O)([O-])c2cc3c(cc2Cl)NC(=O)CO3)cc1Br,Potency,[1],10.1 µM (active)
same,Potency,[2],inactive
same,Potency,[3],14.2 µM (active)
same,Potency,[4],inactive
